# Source: PubChem (National Center for Advancing Translational Sciences (NCATS))
# A selection: hits, their analogues and other compounds. The true share with any hit is near 6.8%.
# TSG101-PTAP inh – blocks PTAP/TSG101 interaction to inhibit HIV-1 budding; Q99816; Fluorescence polarization, FITC-PTAP peptide / Tsg101 binding; Potency, µM (highest dose often 115 µM), inactives show top-dose activity change, negative = inhibition, most hits filed as inhibitors; 340,000 tested, under 10 active; active means well fitted inhibition curve with a large enough effect in the main read-out, with a control signal flat, not every such curve was filed as active; inconclusive means small, poorly fitted or top-dose-only effect, or effect the other way, or a change in a side signal; inactive means no such curve, though single readings can be large or run the other way; further: % of control where 0% means no effect
# Target sequence (Q99816 whole entry, looked up): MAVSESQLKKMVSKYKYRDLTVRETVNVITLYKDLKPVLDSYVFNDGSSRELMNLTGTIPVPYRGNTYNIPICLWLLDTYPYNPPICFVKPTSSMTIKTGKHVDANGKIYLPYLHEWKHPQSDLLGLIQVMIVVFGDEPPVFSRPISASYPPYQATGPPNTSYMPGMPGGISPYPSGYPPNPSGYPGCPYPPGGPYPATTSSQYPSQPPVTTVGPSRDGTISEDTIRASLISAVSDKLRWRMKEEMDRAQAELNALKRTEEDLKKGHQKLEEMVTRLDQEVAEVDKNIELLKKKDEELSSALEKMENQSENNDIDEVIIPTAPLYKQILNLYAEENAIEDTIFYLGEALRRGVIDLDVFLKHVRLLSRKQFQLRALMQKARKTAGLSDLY
#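 Fluorescence polarization binding of Tsg101 binding domain (10 uM final) to FITC-labeled PTAP peptide (50 nM final) in HEPES pH 7.5 buffer with NaCl, Tween 20, EDTA, TCEP. Compounds added before peptide; binding 20 min at RT.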
# SW480 rereplic – inducers of DNA re-replication in SW480 colon cancer cells; Potency, µM (highest dose often 46.1 µM), without a hit: top-dose re-replication activation, usual class: activators; AID 624297; 340,000 compounds, 1.8% hits; SW480 DNA re-replication, Hoechst DNA content imaging, 48 h; further: % of control where 0% means no effect; nearly all actives have a fitted effect of over 55% in size
#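 250 cells/well; 23 nL cpd via pin tool; 48 hr, 37 C, 5% CO2; Hoechst 40 min; imager read of total nuclear intensity, ex 405/em 500-530 nm.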
# MCF10A rerep – inducers of DNA re-replication in MCF 10A breast cells | 350,000 compounds, 2.9% hits | MCF 10A DNA re-replication, Hoechst nuclear intensity, 48 h | Potency, µM (doses to about 46.1 µM), without a hit: at the top dose activity, positive = re-replication, usual class: activators; further: % of control where 0% means no effect; nearly all actives have a fitted effect of over 50% in size
# KB-3-1 tox – kills parental KB-3-1 adenocarcinoma cells. Potency, µM (highest dose often 46.1 µM), actives largely listed as cytotoxic. KB-3-1 viability, CellTiter-Glo ATP luminescence, 72 h. 400,000 compounds, 1.4% hits; further: on the % scale 0 is the no-effect control and ±100 the full control effect; nearly all actives have a fitted effect of over 60% in size
#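 Parental KB-3-1 viability, qHTS format: 72 h compound exposure, 37 °C; CellTiter-Glo; media-only wells and DMSO plates as controls; concentration-effect fits on corrected data.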
# KB-V1 MDR tox – kills drug-selected multidrug resistant KB-V1 cells. KB-V1 MDR cells viability, CellTiter-Glo, 72 h. Potency, µM (highest dose often 46.1 µM), actives largely listed as cytotoxic. 400,000 compounds, 3.4% hits. AID 1347076; further: on the % scale 0 is the no-effect control and ±100 the full control effect; nearly all actives have a fitted effect of over 60% in size
#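 Cells of the MDR subline KB-V1 are plated, dosed with compound at multiple concentrations, and incubated 72 h at 37 degrees C; CellTiter-Glo is then added and luminescence read after 10 min.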
# PINK1 expr mod – modulators of PINK1 expression | PINK1 immunofluorescence, high-content cytometry, 24 h | Potency, µM (series often up to 76.6 µM), inactives show at the top dose activation (PINK1 increase), hits mostly activators | 410,000 compounds, 0.2% hits | AID 624263; active means well fitted activation curve with a large enough effect; inconclusive means small, poorly fitted or top-dose-only effect; cell line not stated here; further: % of control where 0% means no effect; nearly all actives have a fitted effect of over 65% in size
#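 Fluorescence from anti-PINK1 antibody, together with nuclear and cell stains, was scanned on a laser-scanning cytometer. Before staining, stable-line cells were incubated 24 hours with compounds at 5 concentrations; primary antibody 12 h at 10 degrees C.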
# * hit, by the source's call; i = inactive; ? = inconclusive; nt = no result shown; ! = not active in a repeat; [ ] = remark or other dose. Unless noted, the call rests on the fitted dose curve; in most records, active means well fitted curve in the direction sought with a large enough effect; inconclusive means small, poorly fitted or top-dose-only effect, or another doubt; inactive means no such curve, though single readings can be large; an effect the other way counts as inactive or inconclusive. Potency means the concentration at half of the fitted maximal effect.
SMILES,TSG101-PTAP inh,SW480 rereplic,MCF10A rerep,KB-3-1 tox,KB-V1 MDR tox,PINK1 expr mod
Cc1ccccc1NC(=O)Cc1nc(COC(=O)c2cc(Br)ccc2O)cs1,-3%,-6%,16µM*,i,i,10%
COc1cccc(C2=CC(c3cc(OC)ccc3OC)n3nnnc3N2)c1 (stereo unspecified),-4%,?,?,6.5µM*,16µM*,-1%
O=C1C=C(c2ccc3c(c2)OCO3)C[C@@H](c2ccc3c(c2)OCO3)C1,nt,-9%,3%,i,i,4%
O=C(NC12CC3CC(CC(C3)C1)C2)c1ccc(-c2ccc(Cl)cc2)o1,-1%,?,12%,?,?,?
Cc1cc(C)c(Cn2c(C)c(CNCCCc3ccccc3)c(C(=O)O)c2C)c(C)c1,nt,nt,nt,i,?,2%
Cc1nn(-c2ccccc2)c(C)c1C(=O)NCc1cccs1,0%,-108%,1%,i,i,2%
CCCCCn1c(=NC(=O)c2ccco2)c(C(=O)OCC)cc2c(=O)n3ccccc3nc21,-2%,?,?,i,5.2µM*!,2%
O=C(COc1ccc(Oc2ccccc2)cc1)NCc1cn2ccccc2n1,0%,?,15µM*,15µM*,?,4%
O=C(O)Cn1c(CCS(=O)(=O)c2ccc(Br)cc2)nc2ccccc21,-3%,-3%,-12%,i,i,-1%
CCc1ccc(CSc2nc(-c3ccc(OC)cc3)nc3c2Cc2c(CO)cnc(C)c2O3)cc1,nt,nt,nt,i,i,-1%
C/C(=N\NC(=O)c1ccc(N2CCCC2=O)cc1)c1ccc(O)cc1O,-2%,9.2µM*,8%,?,i,1%
COc1cc(NC(=O)CCC(=O)OCCCC(F)(F)C(F)(F)F)nc(OC)n1,-2%,1%,?,?,i,2%
COc1ccccc1CCn1cnc(Cc2cccc(F)c2)c1C(C)C,nt,nt,nt,?,18µM*,?
Cc1cc(Nc2ccccc2)nc2cc(O)ccc12,0%,?,21µM*,?,?,0%
COc1ccc2c(=O)c(-c3ccc4c(c3)OCO4)coc2c1,-3%,2%,-2%,i,i,0%
c1ccc2c(c1)OCC(c1csc3ncnc(N4CCCC4)c13)O2 (stereo unspecified),-7%,2%,-1%,?,13µM*,1%
CN1CCO[C@H](c2ccccc2)c2ccccc2C1,nt,0%[20.6 µM],9%[20.6 µM],nt,nt,nt
COc1ccc(OCC(=O)NCc2ccc3c(c2)CCN3C(=O)c2ccc(F)cc2)cc1,nt,nt,nt,i,i,1%
O=S(=O)(c1ccc2nc(-c3ccccc3)[nH]c2c1)N1CCN(c2ccc(Cl)cc2)CC1,-1%,?,16µM*,i,?,-2%
COc1ccc(C(CC(=O)Nc2ccc(C)cn2)N2Cc3ccccc3C2=O)cc1OC (stereo unspecified),nt,nt,nt,i,i,-4%
CCOC(=O)c1ccccc1Nc1cn(C(C)=O)c2ccccc12,-1%,?,?,5.8µM*,i,28%
O=C(Nc1cc(F)cc(F)c1)c1ccc(NCCc2ccccc2)c([N+](=O)[O-])c1,?,-10%,17%,i,i,?
Cc1nc2ccccn2c(=O)c1NC(=O)c1ccc(C(F)(F)F)cc1,nt,nt,nt,nt,nt,2%
O=C(c1ccccc1C(=O)N1CCN(c2ccc(F)cc2)CC1)N1CCN(c2ccc(F)cc2)CC1,0%,4%,-15%,i,9.2µM*,4%
